This passage reports activity remaining results from PubChem BioAssay.

Unmarked numbers belong to inactive results. How the calls were made is not given here.

The test system of the test is Aerobactin synthetase IucA (Klebsiella pneumoniae hvKP1). The test can be described thus: Biochemical IucA enzyme inhibition primary screen of the Spectrum library (AID 1346200).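 Further: 100% = wells without compound and 0% = wells lacking enzyme.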 To be noted: malachite green pyrophosphate, A620, at 8 µM, hits give low values.
As for `O=C1[O][Bi][O]c2ccccc21`, the activity remaining was 107%.

In the case of `CCOC(=O)[C@H](CCc1ccccc1)N[C@H]1CCc2ccccc2N(CC(=O)O)C1=O`, the activity remaining was 123%.

With `CN(C)CCc1c[nH]c2ccc(CS(=O)(=O)N3CCCC3)cc12`, the activity remaining is 128%.

Turning to `CC(=O)NC1SCCC1=O` (centres undefined), the activity remaining was 112%.

As to `COc1ccc([C@H]2COc3c(ccc(O)c3OC)C2)c(OC)c1O`, the activity remaining was 89.5%.

In the case of `CCCCCc1c2c(cc(O)c1C(=O)O)OC(=O)c1c(cc(OC)cc1C(=O)CCCC)O2`, the activity remaining is 121%.

Turning to `CC1(C)C2C[C@@H](O)[C@]3(C)C(CC[C@@]4(C)[C@H](c5ccoc5)OC(=O)C5OC543)[C@@]2(C)C(=O)C[C@H]1O` (some centres undefined), the activity remaining is 108%.

Take `C[N+]1(C)C2CC[C@H]1CC(OC(=O)C(O)c1ccccc1)C2` (some centres undefined): the activity remaining was 95%.

In the case of `CC(=O)O[C@]1(C(C)=O)CCC2C3C=C(Cl)C4=CC(=O)[C@@H]5C[C@@H]5[C@]4(C)C3CC[C@@]21C` (some centres undefined), the activity remaining is 101%.

For `CC[C@H]1OC(=O)[C@H](C)[C@@H](O[C@H]2C[C@@](C)(OC)[C@@H](O)[C@H](C)O2)[C@H](C)[C@@H](O[C@@H]2O[C@H](C)C[C@H](N(C)C)[C@H]2O)[C@](C)(O)C[C@@H](C)C(=O)[C@H](C)[C@@H](O)[C@]1(C)O`, the activity remaining was 117%.

On to `CCCCCCCCCCCCC[N+](C)(C)Cc1ccccc1`, for which the activity remaining is 104%.

As for `COC(=O)C(N)CS` (centres undefined), the activity remaining is 122%.

As for `C=C1CCC2[C@](C)(CO)[C@H](O)CC[C@@]2(C)[C@@H]1C/C=C1/C(=O)OC[C@H]1O` (some centres undefined), the activity remaining was 108%.

Turning to `C[C@H]1CC[C@@H](C(C)(C)O)CC2=C1CC[C@@H]2C`, the activity remaining is 102%.

As to `CC1=CC2C(C(C)C)CCC(C)(O)C2CC1` (centres undefined), the activity remaining was 89.3%.

`CC(C)=CCC[C@](C)(O)C1CC=C(C)CC1` (some centres undefined): the activity remaining was 118%.

Consider `CC1=C2[C@@H](CC1)[C@@H](C)CC[C@@H]2/C=C(\C)C(=O)O`, for which the activity remaining was 113%.

Regarding `CC(=O)OCC(=O)[C@@]1(O)CCC2C3CC[C@@H]4C[C@H](O)CC[C@]4(C)C3C(=O)C[C@@]21C` (some centres undefined), the activity remaining was 97.5%.

As for `C=C1CC[C@@]2(OC1)O[C@H]1CC3C4CC=C5C[C@@H](O)C[C@@H](O)[C@]5(C)C4CC[C@]3(C)[C@H]1[C@@H]2C` (some centres undefined), the activity remaining was 113%.

For `CC12CCCC(O)(C1)C1CC(C)(C)C1CC2` (centres undefined), the activity remaining was 91.8%.

Take `CC1(C)S[C@@H]2[C@H](NC(=O)COc3ccccc3)C(=O)N2[C@H]1C(=O)O`: the activity remaining is 96.2%.

For the compound `NCc1ccc(S(N)(=O)=O)cc1`, the activity remaining is 114%.

With `CC[C@H](/C=C/C(C)C1CCC2C3CCC4=CC(=O)CC[C@]4(C)C3CC[C@]12C)C(C)C` (some centres undefined), the activity remaining was 101%.

For the compound `C=C[C@@](C)(O)CCC1C(=C)CCC2[C@@](C)(CO)CCC[C@]12C` (some centres undefined), the activity remaining was 117%.

For the compound `O=C1c2ccccc2C(=O)c2c(O)c(O)cc(O)c21`, the activity remaining is 118%.

As for `C=C[C@@H](C1=CC(=O)C(OC)=C(OC)C1=O)c1ccccc1`, the activity remaining is 128%.

On to `O=c1[nH]c(=O)n(C2C[C@@H](O)[C@@H](CO)O2)cc1F` (some centres undefined), for which the activity remaining is 120%.

As for `COc1cc(O)c(C(C)=O)c(OC)c1`, the activity remaining is 104%.

As to `CCN1CCN(c2cc3c(cc2F)c(=O)c(C(=O)O)cn3C2CC2)CC1`, the activity remaining is 100%.

`CC(=O)NS(=O)(=O)c1ccc(N)cc1`: the activity remaining is 126%.

For the compound `FC(F)(F)COCC(F)(F)F`, the activity remaining is 120%.

Take `COc1ccc2cc([C@H](C)CO)ccc2c1`: the activity remaining is 118%.

Turning to `CC(=O)Oc1cc(OC(C)=O)c2c(c1)O[C@H](c1ccc(OC(C)=O)c(OC(C)=O)c1)[C@@H](OC(C)=O)C2`, the activity remaining is 98%.

Consider `O=c1c(O)c(-c2ccccc2)oc2cc(O)ccc12`, for which the activity remaining was 100%.

Regarding `O=C(CCCN1CCN(c2ccccn2)CC1)c1ccc(F)cc1`, the activity remaining is 124%.

As to `C[C@]12CCc3occc3C1CC[C@@]13C[C@@H](CCC12)[C@@](O)(CO)C3` (some centres undefined), the activity remaining is 93.4%.

As for `CC[C@]1(O)CC2CN(CCc3c([nH]c4ccccc34)[C@@](C(=O)OC)(c3cc4c(cc3OC)N(C)[C@H]3[C@@](O)(C(=O)OC)[C@H](OC(C)=O)[C@]5(CC)C=CCN6CC[C@]43[C@@H]65)C2)C1` (some centres undefined), the activity remaining is 126%.

For the compound `COc1ccc(-c2cc(=O)c3ccccc3o2)cc1`, the activity remaining was 114%.

On to `C[C@@H]1[C@H]2[C@H](O[C@@H]3O[C@H](CO)[C@@H](O)[C@H](O)[C@H]3O)OC=C(C(=O)O)[C@H]2C[C@@H]1O`, for which the activity remaining was 120%.
